Source: PubChem BioAssay (NCATS)
Records with an inconclusive call do not appear. Active and inactive are the calls of the source. Unless noted, no rule for the calls is given here.

Legend:
[1] = qHTS profiling for inhibitors of Plasmodium falciparum (3D7) proliferation (AID 743322);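 also: infected erythrocytes exposed to compound for 72 h before lysis; 100% = DMSO vehicle wells and 0% = 0.29 µM artemisinin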; conditions: P. falciparum 3D7 proliferation; at 28.7 µM (top of the series)
Summary of the method: (§1)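 Erythrocytes infected with P. falciparum (0.3% parasitemia, 2.5% hematocrit) incubated with compounds 72 h at 37 C, 5% CO2. Lysis with saponin/Triton buffer containing SYBR Green I, overnight at room temperature in the dark; DNA fluorescence (485/535 nm) normalised to 0.29 uM artemisinin and DMSO.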

[2] = qHTS profiling for inhibitors of Plasmodium falciparum (HB3) proliferation (AID 743324; active = well fitted curve in the direction sought with a large enough effect; an effect the other way counts as inactive or inconclusive;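 also: 100% = DMSO vehicle wells and 0% = artemisinin-treated control wells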); conditions: Plasmodium falciparum HB3 blood-stage proliferation; at 28.7 µM (top of the series)
Summary of the method: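 P. falciparum HB3 grown in erythrocytes (0.3% parasitemia, 2.5% hematocrit final) with compound for 72 h at 37 C, 5% CO2. Parasite DNA detected by SYBR Green after saponin/triton lysis overnight; normalized to 0.29 uM artemisinin and DMSO.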

[3] = qHTS profiling of the MIPE4 collection as inhibitors of Plasmodium falciparum (3D7) proliferation (AID 743344);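 also: scaled between DMSO vehicle wells and 0.29 µM artemisinin as full inhibition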; conditions: P. falciparum 3D7 in erythrocytes, SYBR Green DNA fluorescence, 72 h; at 28.5 µM (top of the series) unless noted
Summary of the method: as §1

[4] = qHTS profiling of the MIPE4 collection as inhibitors of Plasmodium falciparum (DD2) proliferation (AID 743345); conditions: P. falciparum Dd2 in erythrocytes, SYBR Green DNA, 72 h; at 28.5 µM (top of the series) unless noted
Summary of the method: as §1

[5] = qHTS profiling of the MIPE4 collection as inhibitors of Plasmodium falciparum (DD2) proliferation (Rep 2) (AID 743346); conditions: P. falciparum Dd2 in erythrocytes, SYBR Green DNA, 72 h; at 28.5 µM (top of the series) unless noted
Summary of the method: as §1

[6] = qHTS profiling of the MIPE4 collection as inhibitors of Plasmodium falciparum (HB3) proliferation (AID 743347);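 also: plate controls were DMSO vehicle wells for no effect and artemisinin wells for full effect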; conditions: P. falciparum HB3 in erythrocytes, SYBR Green DNA, 72 h; at 28.5 µM (top of the series) unless noted
Summary of the method: as §1

[7] = High-throughput drug toxicity screening in the BPDCN cell line Gen2.2 (AID 1224824); conditions: Gen2.2 BPDCN cells; at 45.8 µM (top of the series) unless noted;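 also: cells exposed to compounds for 48 h before reading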
Summary of the method: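 CellTiter-Glo luminescence after 48 h compound exposure of Gen2.2 cells; percent activity set with DMSO as 100% and bortezomib (9.2 uM final) as 0%. Cells seeded at 500 per well, RPMI + 10% FBS, 37 °C.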

[8] = High-throughput drug toxicity screening in the BPDCN cell line Cal-1 (AID 1224825); conditions: Cal-1 BPDCN cell viability, qHTS; at 45.8 µM (top of the series) unless noted
Summary of the method: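 Exponentially growing Cal-1 cells, 500 per well in phenol red-free RPMI with 10% FBS, were exposed to compounds for 48 h at 37 °C, 5% CO2. Viability was read by CellTiter-Glo luminescence and normalised to DMSO (100%) and 9.2 uM bortezomib (0%).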

[9] = qHTS assay for measurement of the activity of small molecule inhibitors on Zika virus induced Caspase-3 activity in human iPSC derived neural progenitor cells (hNPCs) (AID 1224857; active = well fitted curve in the direction sought with a large enough effect; an effect the other way counts as inactive or inconclusive; also: nearly all actives have a fitted effect of over 65% in size; also: potency is read from the fitted curve at half-maximal effect)
Summary of the method: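 Values are percent inhibition of virus-induced caspase-3/7 signal, scaled between uninfected cells and ZIKV-infected cells. Infection used 2 FFU/cell for 6 h after 1 h compound exposure.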

Row | SMILES | remaining parasite growth % (stronger effect = lower value) [1] | remaining proliferation (% of control), lower = more inhibition [2] | parasite growth, % of DMSO control [3] | parasite growth remaining, % of DMSO control (lower = more inhibition) [4] | parasite growth, % of control (lower = inhibition) [5] | growth, % of control [6] | cell viability, % of control (lower = more cytotoxic) [7] | viability (% of control) [8] | Potency [9]
1 | Clc1ccc(-c2nc3sccn3c2C=NOCc2ccc(Cl)c(Cl)c2)cc1 | 110% | 103% | 30.7% | 51.5% | 122% | 43.2% | 111% | 116% | inactive
2 | CN1C[C@H]2c3ccccc3Oc3ccc(Cl)cc3[C@@H]2C1 |  |  |  |  |  |  | 54.1% | 73.9% | 
3 | Cc1ccc(F)c(NC(=O)Nc2ccc(-c3cccc4[nH]nc(N)c34)cc2)c1 | 81.3% | 23.1% | 6.52% | 37.7% | 13.4% | 9.71% | 5.38% | 1.55% | inactive
4 | O=C(NOCC(O)CO)c1cc(Br)c(F)c(F)c1Nc1ccc(I)cc1F (centres undefined) |  |  | 89.4% | 87.4% | 100% | 77.4% | 1.76% | 57.3% | inactive
5 | COc1ccc(-c2oc3c(CC=C(C)C)c(OC4O[C@H](CO)[C@@H](O)[C@H](O)[C@@H]4O)cc(O)c3c(=O)c2OC2O[C@@H](C)[C@H](O)[C@@H](O)[C@@H]2O)cc1 (some centres undefined) |  |  | 8.49% | 5.99% | 36.2% | 11.3% | 68.1% | 102% | inactive
6 | O=C(O)CCC1CCC(c2cc(F)ccc2F)(S(=O)(=O)c2ccc(Cl)cc2)CC1 (centres undefined) | 23.3% | 56.3% | 66.9% | 93.8% | 51.1% | 82.6% | 8.09% | 9.48% | inactive
7 | CC(C)(C)C(=O)Oc1ccc2c(c1)nc(NC(=O)c1cccc([N+](=O)[O-])c1)n2CCCO | 92% | 53.3% | 21.2% | 46.4% | 22.2% | 10.6% | 190% | 102% | inactive
8 | CCOC1OC(=O)C[C@H]1NC(=O)[C@@H]1CCCN1C(=O)[C@@H](NC(=O)c1ccc(N)c(Cl)c1)C(C)(C)C (some centres undefined) |  |  |  |  |  |  | 49.8% | 16.7% | 
9 | CC(C)(C(=O)NCC(F)(F)C(F)(F)F)C(=O)N[C@@H]1C(=O)Nc2ccccc2-c2ccccc21 | 5.09% | -0.0337% | 8.18% | 9.25% | 11.3% | 10.3% | 71.1% | 5.17% | inactive
10 | COc1cc2nc(-c3ccc(N4CCN(C)CC4)cc3)nc(NCCN3CCOCC3)c2cc1OC | -1.55% | -0.898% | 5.09% | 4.83% | 12.1% | 2.87% | 1.57% | 2.25% | 5.9 µM (active)
11 | CC1(C)O[C@H]2C[C@@H]3[C@H]4CCC5=CC(=O)C=C[C@]5(C)[C@@]4(F)[C@@H](O)C[C@]3(C)[C@]2(C(=O)CO)O1 |  |  | 38.4% | 92.5% | 65.2% | 69% | 37.9% | 8.18% | inactive
12 | CC(=O)Nc1ccc([C@H](C)C(=O)Nc2ncc(C(C)C)s2)cc1 | 95.5% | 93.4% | 5.36% | 104% | 7.23% | 2.84% | 7.33% | 6.1% | 14.8 µM (active)
13 | CN1CCN(CCOc2cc(OC3CCOCC3)c3c(Nc4c(Cl)ccc5c4OCO5)ncnc3c2)CC1 | 0.208% | -0.659% | 5.31% | 8.1% | 7.87% | 6.19% | 54.1% | 2.69% | inactive
14 | CC(C)OC(=O)C(C)(C)Oc1ccc(C(=O)c2ccc(Cl)cc2)cc1 |  |  |  |  |  |  | 250% | 119% | 
15 | CC(C)C(=O)Nc1ncc(-c2cc(C(F)F)nn2-c2c(Cl)cccc2Cl)s1 | 0.0648% | -0.0078% | 9.88% | 13.6% | 18.7% | 11.3% | 113% | 6.45% | inactive
16 | COc1cc2ncnc(Nc3ccc(F)c(Cl)c3)c2cc1OCCCN1CCOCC1 |  |  |  |  |  |  | 14.5% [at 92.2 µM] | 4.41% [at 92.2 µM] | 
17 | O=C(N[C@@H](c1ccccc1)[C@@H]1CCCCN1)c1cccc(C(F)(F)F)c1Cl | 52.4% | 29.7% | 9.06% | 8.97% |  | 8.07% | 87.4% | 24.7% | inactive
18 | O=C(CCCCCCC(=O)Nc1ccccc1)NO |  |  |  |  |  |  | 171% | 7.8% | 
19 | COc1cc(N2CCC(N3CCN(C)CC3)CC2)ccc1Nc1ncc(Cl)c(Nc2ccccc2S(=O)(=O)C(C)C)n1 | -0.393% | -1.09% | 3.8% | 7.75% |  | 7.64% | 5.5% | 2.84% | inactive
20 | O=C1c2ccccc2-[n+]2ccc3c([nH]c4ccccc43)c21 |  |  | 16.3% | 7.19% | 16.6% | 4.72% | 5.04% | 3.57% | 1.05 µM (active)
21 | CC(=O)N(C)C1(c2ccccc2)CCN(CCC[C@]2(c3ccc(Cl)c(Cl)c3)CCCN(C(=O)c3ccccc3)C2)CC1 | -0.589% | -1.35% | 6.96% | 7.14% | 38.7% | 7.98% | 9.34% | 7.8% | inactive
